# FMDV inh: foot and mouth disease virus antiviral activity; FMDV antiviral cell-based qHTS; Potency, µM (highest dose often 57.9 µM), without a hit: at the highest dose activity change, negative = inhibition, actives largely listed as inhibitors; actives 1.2% (n = 410,000); AID 1159524; calls by dose curve; tested in HEK293T cells; further: read-out not given here; nearly all actives have a fitted effect of over 45% in size
# FBPA Giardia inh: Giardia lamblia aldolase inhibition. A8B2U2. purified Giardia FBPA. AID 2451. actives 0.71% (n = 290,000). Potency, µM (titrated, usually from 59.6 µM), inactives show at the top dose activity, negative = inhibition, hits mostly inhibitors; active means well fitted inhibition curve with a large enough effect; inconclusive means small, poorly fitted or top-dose-only effect, or effect the other way; further: nearly all actives have a fitted effect of over 55% in size
# Target sequence (A8B2U2 whole entry, looked up): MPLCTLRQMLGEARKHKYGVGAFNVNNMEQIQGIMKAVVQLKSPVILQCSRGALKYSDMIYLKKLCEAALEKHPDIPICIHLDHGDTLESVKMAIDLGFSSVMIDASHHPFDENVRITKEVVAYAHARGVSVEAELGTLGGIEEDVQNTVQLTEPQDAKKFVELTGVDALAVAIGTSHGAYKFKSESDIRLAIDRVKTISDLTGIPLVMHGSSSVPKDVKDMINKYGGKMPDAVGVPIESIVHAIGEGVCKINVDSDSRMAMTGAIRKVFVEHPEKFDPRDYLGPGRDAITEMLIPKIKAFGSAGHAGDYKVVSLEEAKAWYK
#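 Giardia FBPA (40 nM reagent) was preincubated 10 min at RT with compound (up to 57.5 uM final), then substrate plus GAPDH/TPI/NAD/arsenate coupling system with diaphorase/resazurin was added; resorufin fluorescence (525/598 nm) was read after 20 min.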
# VACV Venus inh: vaccinia inhibition (Venus reporter); Potency, µM (highest dose often 36.5 µM), for inactives: top-dose activity change, negative = inhibition, most hits filed as inhibitors; Vaccinia virus Venus reporter expression, fluorescence; actives 0.46% (n = 330,000); AID 720580; calls by dose curve; tested in A549 cells; further: nearly all actives have a fitted effect of over 30% in size
# VACV mCherry inh: inhibitors of vaccinia virus infection (mCherry reporter signal) | Vaccinia virus mCherry reporter infection, fluorescence | Potency, µM (highest dose often 36.5 µM), without a hit: at the top dose activity change, negative = inhibition, usual class: inhibitors | actives 0.63% (n = 310,000) | AID 720579; calls by dose curve; tested in A549 cells; further: nearly all actives have a fitted effect of over 35% in size
# The depositor's hits bear a star; i = inactive; ? = inconclusive; . = no result shown; [ ] = another dose, or the depositor's remark. Rows were chosen to be rich in hits. Some 2.2% of all compounds tested hit in one or more screens of this group. On the % scale 0 is the no-effect control and ±100 the full control effect; potency means the concentration at half of the fitted maximal effect.
SMILES,FMDV inh,FBPA Giardia inh,VACV Venus inh,VACV mCherry inh
CN(C)CCNC(=O)c1cccc2ccc(-c3ccc(-c4ccccc4)cc3)nc12,0.0%,.,12.6µM*,?
Cc1ccccc1Nc1cc2ccccc2c(=O)[nH]1,-12.0%,?,10µM*,.
Oc1cccc(C=NCc2ccccc2)c1O,-16.3%,7.06µM*,.,.
CCOc1ccc(CN2CCOc3ccc(C(O)c4cccnc4)cc3C2)cc1 (stereo not drawn),-29.1%,.,-13.4%,-19.1%
COc1ccccc1NC(=O)CN1CCCCC1,-20.8%,8.9%,-19.5%,.
COc1ccc(OC)c2sc(N3CCc4ccccc4C3)nc12,27.0%,-14.3%,-6.3%,-7.5%
COc1ccc(CC(=O)Nc2cccc(-c3ccc4nncn4n3)c2)cc1OC,17.8µM*,-0.3%,-21.9%,-7.5%
COc1cc(=O)n2c(c1C(=O)N(C)Cc1ccsc1)CCN(Cc1cnn(C)c1C)CC2,6.6%,.,-7.0%,i
Cc1cc(C)cc(-c2nnc(SCC(=O)N3CCN(C(=O)c4ccco4)CC3)o2)c1,?,5.1%,?,8.91µM*
CCOC(=O)c1ccc(N2C(=O)c3n[nH]c(-c4ccco4)c3C2c2ccc([N+](=O)[O-])cc2)cc1 (stereo not drawn),?,2.3%,?,?
C[C@H](NC(=O)[C@@H](N)Cc1ccc(O)cc1)C(=O)NCC(=O)N[C@H]1CSSC[C@@H](C(=O)O)NC(=O)[C@H](CO)NC(=O)[C@H]([C@@H](C)O)NC(=O)[C@H](Cc2ccccc2)NC(=O)[C@H]([C@@H](C)O)NC(=O)[C@H](CCCCN)NC(=O)[C@H](Cc2c[nH]c3ccccc23)NC(=O)[C@H](Cc2ccccc2)NC(=O)[C@H](Cc2ccccc2)NC(=O)[C@H](CC(N)=O)NC(=O)[C@H](CCCCN)NC1=O,.,5.0%,.,.
CC(C)N(C(=S)Nc1cc(S(=O)(=O)N2CCOCC2)ccc1Cl)c1ccccc1,-1.6%,1.1%,-1.0%,-16.9%
COc1ccc(-c2nnc(SCC(=O)N(Cc3ccccc3)C(C)(C)C)o2)cc1OC,11.2µM*,-7.1%,.,.
CCCCCCCCCCOC(=O)Cn1c(COc2ccc(OC)cc2)[n+](C)c2ccccc21,?,-6.7%,11.2µM*,?
CCN(Cc1cccc(S(=O)(=O)O)c1)c1ccc(C(=C2C=CC(=[N+](CC)Cc3cccc(S(=O)(=O)O)c3)C=C2)c2ccc(O)cc2S(=O)(=O)O)cc1,.,.,-19.8%,10µM*
Cc1cc(C(=O)Nc2ccccc2-c2nc(CNC(=O)C3(C)CCCCC3)c(C)o2)c(C)o1,0.9%,.,2.0%,-7.6%
COc1cc(N/N=C/c2ccccc2O)ncn1,13.9%,-9.8%,?,14.1µM*
Cn1c(=O)c2cc(S(=O)(=O)Nc3cc(C(=O)O)cc(C(=O)O)c3)ccc2n(C)c1=O,-11.0%,10.4%,.,.
Cc1c(C(=O)N2CC3CCC2C3)sc2ncnc(NCc3ccco3)c12 (stereo not drawn),-9.5%,.,-17.4%,-1.8%
Cc1cc(S(=O)(=O)Nc2cccc(-c3ccc(N4CCOCC4)nn3)c2)c(C)cc1Cl,40.8%,.,-3.9%,2.5%
CCOC(=O)C1CCN(c2nc(C)nc3c2oc2ccccc23)CC1,?,-4.5%,-17.0%,.
O=C(CCc1c[nH]c2ccccc12)N1CCC(n2c(C3CCCO3)nc3cc(C(F)(F)F)ccc32)CC1 (stereo not drawn),-5.6%,.,2.3%,2.2%
O=C(COc1ccc(C(=O)O)cc1)Nc1cccc(C(F)(F)F)c1,-0.4%,12.6%,-3.8%,i
Cc1cc(C)cc(Cn2ncc(Cl)c(Cl)c2=O)c1,28.2µM*,-6.3%,-1.8%,-14.2%
CO[C@H]1[C@H](NC(=O)c2ccco2)c2ccccc2C12CCN(Cc1ccc3cccc(F)c3n1)CC2,-18.9%,.,-6.2%,-12.4%
SMILES,FMDV inh,FBPA Giardia inh,VACV Venus inh,VACV mCherry inh
O=S1(=O)CCS(=O)(=O)C1c1ccccc1,-25.8%,.,?,11.2µM*
O=C(Nc1ccc(S(=O)(=O)N2CCOCC2)cc1)c1ccc([N+](=O)[O-])s1,-13.2%,.,1.4%,?
COc1ccccc1S(=O)(=O)c1ccccc1[N+](=O)[O-],-12.4%,-12.3%,26.0%,-8.9%
CCCCC(=O)NC(c1ccc([N+](=O)[O-])cc1)c1c(O)ccc2ccccc12 (stereo not drawn),20µM*,?,?,?
CCC1(C2CCN(C(=O)c3cc(C)cc(C)c3)CC2)NC(=O)N(CCc2scnc2C)C1=O (stereo not drawn),-9.3%,.,-7.2%,-22.0%
COc1ccc(/C=N/NC(=O)c2cccnc2)cc1CSc1nc2ccccc2s1,35.5µM*,-2.9%,-27.2%,?
Cc1sc2ncnc(N(C)Cc3ccco3)c2c1C,22.4µM*,0.8%,-18.2%,.
O=C(c1ccc(S(=O)(=O)N2CCCC2)cc1)N1CCCCCC1,-0.3%,2.0%,.,.
Cc1ccc(S(=O)(=O)N(C)C)cc1NC(=O)c1cncc(Br)c1,?,?,8.91µM*,6.31µM*
O=C(O)c1ccc(COc2ccccc2Cl)cc1,52.3%,?,.,.
Cc1ccc2c(c1)CC1(CN2C)C(=O)OC2(CCCCC2)OC1=O,-18.5%,?,?,-28.0%
Nc1ncnc2c1nc(Br)n2C1O[C@H]2COP(=O)(O)O[C@@H]2C1O (stereo partly drawn),.,-1.8%,.,.
Cc1ccc(C)c(NC(=O)CN(C)C(=O)c2cccc(S(=O)(=O)N3CCN(Cc4ccccc4)CC3)c2)c1,14.1µM*,.,-16.1%,-2.5%
Cc1cc(C)c(Cc2c(C)nc3c(C(=O)NCc4ccco4)cnn3c2C)c(C)c1,17.8µM*,11.9%,-2.7%,10.5%
CCN(CC)CCCNc1nc2ccccc2c2nc(-c3ccncc3)nn12,-19.8%,6.7%,11.2µM*,?
CCOC(=O)N1CCN(C(=O)c2ccc(CS(=O)(=O)c3ccccc3OC)o2)CC1,-18.7%,0.3%,.,.
CN1CCc2c(cc(O)c(O)c2Cl)C(c2cccc(Cl)c2)C1 (stereo not drawn),.,-3.9%,.,.
Cc1cnc(NC(=O)CSc2ccccc2)s1,12.2%,-3.0%,.,.
CCS(=O)(=O)c1ncc(Cl)c(C(=O)N2CCN(c3cccc(Cl)c3)CC2)n1,14.1µM*,.,-19.4%[7.34 µM],-13.2%[7.34 µM]

# High-throughput results from PubChem.
